We go through 39 compounds from PubChem BioAssay (NCATS).

Results filed as inconclusive are left out. Where a call stands in place of a potency, no number is given. Calls of active or inactive are those of the source. Calls follow the shape of the full dose curve. Bridge positions count the residues as written; N and C are the ends. Square brackets hold non-standard residues; d marks the D form. Peptide text beside a SMILES is read from it. hArg = N=C(N)NCCCC[C@H](N)C(=O)O; Mpa = O=C(O)CCS
Potency is read from the fitted curve at half-maximal effect.

The experiment is described as follows: Cytotoxicity counterscreen for inhibitors of SARS-CoV-2 cell entry (AID 1645845). Also: nearly all actives have a fitted effect of over 50% in size. Particulars: cell viability (SARS-CoV-2 entry assay cells); series mostly up to 57.1 µM. In short, it runs like this:
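Counterscreen run in the same HEK293-ACE2 line as the pseudotyped-particle entry assay, without particles. Viability after 48 h at 37 C was read as ATP luminescence, scaled between cell-containing and cell-free wells.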
On to `CCCS(=O)c1ccc2nc(NC(=O)OC)[nH]c2c1` (centres undefined), for which the Potency result was “inactive”.

As to `CCOC(=O)C1=C[C@]2(CC)CCCN3CCc4c(n1c1ccccc41)[C@@H]32`, the Potency result is “inactive”.

`Cc1ccc(C(=O)Oc2ccc(C(O)CNC(C)(C)C)cc2OC(=O)c2ccc(C)cc2)cc1` (centres undefined): the Potency entry is “inactive”.

For `CCN(CC)CCCC(C)Nc1c2ccc(Cl)cc2nc2ccc(OC)cc12` (centres undefined), the Potency entry was “inactive”.

Turning to `CCCCCCCCCCCCCCCC[n+]1ccccc1`, the Potency is 11.2 µM (active).

Take `NC(=O)CC[C@@H](N)C(=O)O`: the Potency entry is “inactive”.

For the compound `O=C(O)c1cccc(-c2noc(-c3ccccc3F)n2)c1`, the Potency was 6.31 µM (active).

Consider `C=Cc1c(C)c2cc3[nH]c(cc4nc(cc5nc(cc1[nH]2)C(C)=C5CCC(=O)O)C(CCC(=O)O)=C4C)c(C)c3C=C`, for which the Potency result was “inactive”.

Take `Clc1ccc2c(c1)CCc1cccnc1C2=C1CCNCC1`: the Potency result was “inactive”.

Regarding `COc1cccc(CCc2ccccc2OCC(CN(C)C)OC(=O)CCC(=O)O)c1` (centres undefined), the Potency result is “inactive”.

For `CCCCOc1cc(C(=O)OCCN(CC)CC)ccc1N`, the Potency entry was “inactive”.

Consider `CCN(CC)CCOC(=O)C1(c2ccccc2)CCCC1`, for which the Potency result is “inactive”.

With `Cc1cccc(CN2CCN(C(c3ccccc3)c3ccc(Cl)cc3)CC2)c1` (centres undefined), the Potency result was “inactive”.

As to `O=C(Nc1ccc([N+](=O)[O-])cc1)Nc1ccc([N+](=O)[O-])cc1`, the Potency entry is “inactive”.

For the compound `CC(C)OC(=O)C(C(=O)OC(C)C)=C1SC=CS1`, the Potency entry was “inactive”.

As for `Nc1c2c(nc3ccccc13)CCCC2`, the Potency result is “inactive”.

As to `NC(=O)[C@@H]1CSSCCC(=O)N[C@@H](CCCCN=C(N)N)C(=O)NCC(=O)N[C@@H](CC(=O)O)C(=O)N[C@@H](Cc2c[nH]c3ccccc23)C(=O)N2CCC[C@H]2C(=O)N1` ([Mpa][hArg]GDWPC-NH2; disulfide 1-7), the Potency entry was “inactive”.

Consider `C#C[C@]1(OC(C)=O)CC[C@H]2[C@@H]3CCC4=C[C@@H](OC(C)=O)CC[C@@H]4[C@H]3CC[C@@]21C`, for which the Potency entry was “inactive”.

On to `O=C(Nc1ccc(Cl)cc1)Nc1ccc(Cl)c(C(F)(F)F)c1`, for which the Potency is 22.4 µM (active).

For `CC(C)(C)c1ccc(C(O)CCCN2CCC(C(O)(c3ccccc3)c3ccccc3)CC2)cc1` (centres undefined), the Potency entry was “inactive”.

As for `CC1CCCCN1CCCOC(=O)c1ccc(OC2CCCCC2)cc1` (centres undefined), the Potency result is “inactive”.

For `CN1CCCN(C(c2ccccc2)c2ccc(Cl)cc2)CC1` (centres undefined), the Potency entry was “inactive”.

Regarding `CN1CCC(OC(c2ccccc2)c2ccccc2)CC1`, the Potency result was “inactive”.

`OC(CCN1CCCCC1)(c1ccccc1)c1ccccc1`: the Potency result was “inactive”.

On to `C=CCOc1ccccc1OCC(O)CNC(C)C` (centres undefined), for which the Potency result is “inactive”.

For `COc1cc(O)c(C(=O)c2ccccc2)cc1S(=O)(=O)O`, the Potency result was “inactive”.

On to `OC[C@@H](O)[C@H](O)[C@H](O)[C@@H](O)CO`, for which the Potency result was “inactive”.

On to `CNC(=O)c1c(I)c(NC(=O)CCCCC(=O)Nc2c(I)c(C(=O)O)c(I)c(C(=O)NC)c2I)c(I)c(C(=O)O)c1I`, for which the Potency entry is “inactive”.

With `CN(C)CCCOc1nn(Cc2ccccc2)c2ccccc12`, the Potency result was “inactive”.

`CCN(CC)CC(=O)Nc1c(C)cccc1C(=O)OC`: the Potency entry was “inactive”.

Regarding `CCC(C)(C)c1ccc(CC(C)CN2C[C@@H](C)O[C@@H](C)C2)cc1` (some centres undefined), the Potency entry is “inactive”.

With `NS(=O)(=O)c1cc2c(cc1Cl)NC(C1CC3C=CC1C3)NS2(=O)=O` (centres undefined), the Potency result was “inactive”.

`CCN(CC)CCOc1ccccc1C(=O)CCc1ccccc1`: the Potency result was “inactive”.

With `Cc1ccc(/C(=C\CN2CCCC2)c2ccccn2)cc1`, the Potency result was “inactive”.

As to `CCOC(=O)OC(C)OC1=C(C(=O)Nc2ccccn2)N(C)S(=O)(=O)c2ccccc21` (centres undefined), the Potency result was “inactive”.

With `N[C@H](C(=O)O)[C@@H](O)c1ccc(O)c(O)c1`, the Potency result is “inactive”.

`CCOC(=O)[C@H](CCc1ccccc1)N[C@@H](C)C(=O)N(CC(=O)O)C1Cc2ccccc2C1`: the Potency entry is “inactive”.

Regarding `CC(C)(C)c1ccc(C(=O)CCCN2CCC(OC(c3ccccc3)c3ccccc3)CC2)cc1`, the Potency result is “inactive”.

Take `NC1=NCC2c3ccccc3Cc3ccccc3N12` (centres undefined): the Potency entry was “inactive”.
